Screening results: PubChem BioAssay, National Center for Advancing Translational Sciences (NCATS)
Only some compounds are listed: those with a hit (about 21% of all), similar ones and a draw of the others.
Pf growth 48h = Primary qHTS for delayed death inhibitors of the malarial parasite plastid, 48 hour incubation; Potency, µM (doses to about 28.7 µM), inactives show at the top dose activity change, negative = inhibition, hits mostly inhibitors; 310,000 tested, 5.9% active; P. falciparum luciferase growth in erythrocytes, 48 h; further: potency means the concentration at half of the fitted maximal effect; on the % scale 0 is the no-effect control and ±100 the full control effect
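First compound was added to culture medium, then infected red cells at 0.1% parasitemia and 2% hematocrit (final). After incubation at 37 C under 5% CO2, luciferase detection reagent was dispensed and light output recorded.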
CHX counter = Cycloheximide Counterscreen for Small Molecule Inhibitors of Shiga Toxin | max response, % | 300,000 tested, 12% active | AID 2314, 2010 | cell reporter, cycloheximide protein synthesis inhibition counterscreen; in the data active means max response mostly above about 13%, no sharp cut-off; inactive means mostly below about 14%; further: read at 38.3 µM for the half of the compounds with a filed dose; 0% is about no effect
Pf growth 96h = Primary qHTS for delayed death inhibitors of the malarial parasite plastid, 96 hour incubation. 320,000 tested, 6.9% active. P. falciparum luciferase reporter growth, 96 h. Potency, µM (highest dose often 28.7 µM), without a hit: top-dose activity change, negative = inhibition, most hits filed as inhibitors. AID 504834, 2011; further: potency means the concentration at half of the fitted maximal effect; on the % scale 0 is the no-effect control and ±100 the full control effect
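Infected RBCs, 2% Hct / 0.05% parasitemia final; luciferase-reporter P. falciparum; cpd 96 h, 37 C, 5% CO2; luciferase detection reagent; luminescence.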
Shiga toxin inh = A qHTS for Small Molecule Inhibitors of Shiga Toxin; inhibition, % at 38.7 µM; Vero cells, Shiga toxin protein synthesis inhibition reporter; 290,000 tested, 9.2% active; in the data active means inhibition mostly above about 28%, no sharp cut-off; inactive means mostly below about 43%; further: 0% is about no effect
Starred values were filed as active, the others as inactive; ? = inconclusive; / = no result given; + = active, no number. Unless noted, the call rests on the fitted dose curve; in most records, active means well fitted inhibition curve with a large enough effect; inconclusive means small, poorly fitted or top-dose-only effect, or another doubt; inactive means no such curve, though single readings can be large or run the other way.

SMILES	Pf growth 48h	CHX counter	Pf growth 96h	Shiga toxin inh
CCOC(=O)C(CO)(NC(C)=O)C(=O)OCC	5%	-2	0.93µM*	-15
CC1CCN(c2oc(-c3ccco3)nc2S(=O)(=O)c2ccccc2)CC1	-17%	1	4.7µM*	12
COc1ccc(C/C(C)=N/NC(=S)Nc2ccccc2)cc1	61%	42	80%	86*
Cc1onc(C(=O)Nc2ccccc2C(F)(F)F)c1[N+](=O)[O-]	23%	38	-5%	-9
C=C(CCC12O[C@H](C(=O)O)[C@@](O)(C(=O)O)[C@](C(=O)O)(O1)[C@H](OC(=O)/C=C/[C@@H](C)C[C@@H](C)CC)[C@H]2O)[C@@H](OC(C)=O)[C@H](C)Cc1ccccc1	/	7	/	18
CCC1CCCCN1CCCNC(=O)Cn1cnc2sc(C)c(S(=O)(=O)N3CC(C)CC(C)C3)c2c1=O (stereo not drawn)	?	-4	2%	-3
O=c1c2c(-c3cccs3)csc2ncn1-c1ccccc1	-15%	2	12µM*	7
O=C(c1cc2ccccc2oc1=O)N(Cc1ccccc1)C1CCS(=O)(=O)C1 (stereo not drawn)	30%	40*	151%	+
CN1CCN(c2ccccc2NC(=O)c2ccc(OCc3ccccc3)cc2)CC1	7.4µM*	-3	13µM*	-12
Cc1cccc2nc(COc3ccc(Cl)c4cccnc34)cn12	19%	33*	61%	102*
Cc1cc(C)c(C2=NOC3C4CCC(C4)C23)c(C)c1 (stereo not drawn)	-14%	11	-24%	-8
O=c1oc(-c2ccc(Br)cc2)nc2ccccc12	3%	26*	5.9µM*	/
CCCCc1ccc(NC(=O)CN(C)CC(=O)Nc2ccccc2Cl)cc1	?	-1	?	-6
Cc1cccc(NC(=S)NCc2ccc(F)cc2)c1	10%	4	74%	-5
CC(=O)c1ccc(N/C=C\C(=O)c2ccc(C)cc2)cc1	115%	53*	31%	112*
O=C(N[C@H](C(=O)O)c1ccccc1)C1CCC(Cn2cnc3ccccc3c2=O)CC1 (stereo partly drawn)	10%	1	20%	-2
Cn1c(=O)oc2cc(S(=O)(=O)CCC(=O)Nc3ccccc3)ccc21	11%	-10	?	-7
O=C(NCC1CCCO1)c1cc2c(=O)[nH]c3ccccc3c2s1 (stereo not drawn)	1%	3	-11%	16
Cc1cc(C)n(-c2nc(NCCO)c3c4c(sc3n2)CCCC4)n1	?	24*	-8%	26
CCC/C=C(\CCC)C(NS(=O)(=O)c1ccc(C(F)(F)F)cc1)c1ccccc1 (stereo not drawn)	9.3µM*	8	7.4µM*	11
CC(=O)Nc1cccc(C(=O)OCC(=O)NNC(=O)c2ccc([N+](=O)[O-])cc2)c1	-9%	/	23%	/
O=C1CN(C(=O)COC(=O)c2cc(S(=O)(=O)N3CCOCC3)ccc2Cl)c2ccccc2N1	1%	-5	23%	26
Cc1ccc(S(=O)(=O)N2CCOCC2)cc1C(=O)Nc1ccc(-c2cn3ccsc3n2)cc1	9.3µM*	20*	-11%	18
CN(CCN1CCOCC1)Cc1nc(-c2cccs2)no1	43%	3	?	15
Cc1ccc(C)c(/C=C/C(=O)c2ccccc(=O)c2O)c1	4.1µM*	111*	1.5µM*	52*
SMILES	Pf growth 48h	CHX counter	Pf growth 96h	Shiga toxin inh
COc1cccc(/C=C/C(=O)OCC(=O)N2c3ccccc3NC(=O)C2(C)C)c1	-10%	-6	?	18
CCc1nc2ccc(N3CCN(C)CC3)cc2nc1CC	145%	25*	91%	40
CCN(CC)S(=O)(=O)c1cccc(C(=O)N/N=C/c2ccc(O)c(O)c2O)c1	-12%	-3	-3%	4
CC(C)CS(=O)(=O)C1=NSC2=NC(=O)/C(=C\c3ccc(OC(=O)c4ccco4)cc3)C(=N)N21	13%	-2	27%	-5
O=C(COc1ccc2c(c1)oc(=O)c1ccccc12)NCCCN1CCOCC1	?	6	?	12
COc1ccccc1N1CCN(C(c2cc3ccc(C)cc3[nH]c2=O)c2nnnn2C2CCCC2)CC1 (stereo not drawn)	1.9µM*	-3	-19%	4
COc1ccccc1CNC(=O)C(CCSC)NS(=O)(=O)c1ccc2c(c1)oc(=O)n2C (stereo not drawn)	-3%	52*	2.1µM*	42
Cc1cccc(-c2nnc(NC(=O)c3cccs3)s2)c1	71%	15	47%	49
COc1cccc(NS(=O)(=O)c2c(C)cc(C)cc2C)c1	13µM*	2	?	-7
CCOc1ccc(C2=C(C=Nc3c(C)n(C)n(-c4ccccc4)c3=O)C(c3ccc(F)cc3)c3ccccc3O2)cc1 (stereo not drawn)	/	0	0.29µM*	15
